In all, about 53,000 sequences went through this assay and about 3,700 (7%) were called active. The sample as a whole holds a higher share of actives than the screen did. A number with no mark means an inactive call.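 How the source made its calls: active means gene knockdowns whose robust z-score for IL-1 alpha signal is at least 2 or at most -2, so actives lie on both sides; inactive means the rest.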

The assay in a line: Components of the Cytosolic LPS Sensing Pathway: Gene Identification via Genome-wide siRNA Screen. Particulars: RAW264.7 macrophages, IL-1a HTRF, actives lie on both sides, screened at 100 nM (by protocol), cells primed 5 h with Pam3CSK4 first. The text has this:
Non-canonical inflammasome activation by cytosolic LPS is a critical component of the host response to Gram-negative bacterial infection, however we lack a comprehensive understanding of the cellular processes that control this pathway. Here we describe a genome-wide siRNA screen to identify genes regulating the mouse macrophage IL-1 alpha response to cytosolic LPS.
RAW264.7 cells were maintained in complete DMEM media, comprising DMEM with 4.5 g/L glucose, 10% FBS (Gemini Bio-Products, West Sacramento, CA), 2 mM Glutamine (Lonza) and 20 mM HEPES (Lonza), hereafter complete DMEM.
The RNAi screen was conducted in 384-well format using the Ambion Silencer Mouse Genome siRNA Library (#4391425), which consists of three unique, nonoverlapping, nonpooled siRNAs for each of 17,000 gene targets. siRNA reagents ([…]) were stamped into 384-well white flat-bottom microplates (Corning, 3570) using a Velocity11 VPrep liquid handling system (Agilent) integrated into a BioCel robotic platform (Agilent) in columns 1-22, leaving columns 23-24 empty for negative (Ambion, Negative control #1) and positive (mouse Casp4) controls, respectively. The median value of each plate's negative control column was used to normalize sample wells, and the positive control was used to assess transfection efficiency and assay performance.
Lipofectamine RNAiMAX Transfection Reagent ([…]; Invitrogen) was added in […] serum-free, antibiotic-free media to plate wells using a Thermo Scientific Matrix WellMate and Microplate Stacker. Plates were incubated for 45 min at room temperature to allow for the sufficient formation of siRNA-lipid complexes. Cells were seeded at a density of 1x10^4 cells per well in 20 microL media containing 20% (vol/vol) FBS without antibiotics. The final concentration of siRNA in each well was 100 nM. Cells were cultured for 48h at 37 degrees C in 5% CO2 before addition of […] of TLR ligand Pam3CSK4 for 5 hours. The medium was then removed, replaced with […] growth media and cell were transfected with […] of LipidA and TransIT-TKO (Mirus) for 24 hour. At the end of the LipidA treatment, […] of supernatant was transferred to a 384 Greiner Bio-one non-binding low volume plate and […] of IL-1a HTRF reagent (Cisbio, 62MIL1APEH) was added and incubated at room temperature overnight. The plates were read on an EnVision plate reader (PerkinElmer). Cell viability was measured by adding 20ul Cell Titer Glo to the original plate and running a luminescence read on the EnVision. The quantified IL-1a signal for each siRNA gene-targeted well was divided by the median of the negative control wells and multiplied by 100 to achieve a negative control normalized value for each well/siRNA. This normalized value was then used to generate a robust z-score by first taking the log of each value and then by subtracting the median and dividing by the […].
With GCUCUGCUAUCGUGAUCUGTT against Kctd13, the z-score was 1.68.

As to GCUAUUGGUGCUUCAGUCCTT against Rtel1, the z-score was -0.458. Regarding GGAUUGUCCACAUGGAACUTT against Ccl27a, the z-score is -0.112. Turning to GCAAUGCAAAAGAUGCCCUTT against Chchd7, the z-score was 0.0804. Take GGACUCUUUUCUACGUGGATT against Klhl1: the z-score is 2.54 (active). The same measure for GCUAAAGUGACCUUAAAACTT against Phactr4: -0.382. The figure for CCAUUGUAGUCAGUCAAAUTT against Pip is -0.498; for GGAGAGAGAUGCCCAAAUCTT against Zfp507 it is -0.362; for CGGAAAGUCCGGUUUCGAATT against Grxcr1 it is 0.156. In the case of GCCGGUUGGAACAAAAGGCTT against E130018O15Rik, the z-score is 0.993. In the case of GCACCAAGUCGUAUAAACATT against Sh3glb1, the z-score is -0.391. The figure for GGGUGCUUACAGAAUAUCUTT against Ms4a19 is 1.07; for GGAAGUCUGUCCAAAGCAUTT against Olfr190 it is 0.248. The figure for AGGCACGUCUGAUUGCAUGTT against LOC432823 is 0.578.

For the sequence “GGACACAACUCAUUUUCAGTT against Prg3”, the z-score is -1.61. With GUGUACGUCUGUUAACACATT against Dad1, the z-score is -2.1 (active). The figure for GGAUCACCAGACCUUUUUCTT against St7l is -1.94.

Take CCGGUUACCAAUUGAUAAATT against Smc3: the z-score was -1.15. For GGACAACCAGCUCAUUGUGTT against Cd82, the z-score is -1.09.

For the sequence CCGAGGUGAUUAGGAUAACTT against Traf3ip1, the z-score was -0.694. As for GAAAAGAGUUUCCACGAGATT against Il19, the z-score was 0.0645. As to CGAAGAGAAGUUAUUUGUATT against Mrps23, the z-score is 1.19. The figure for GGACUUAACUAGUUGACAATT against Pclaf is -1.06; for GGAGCUCCUGAACAGGAUCTT against Gpr26 it is 2.13 (active).

Regarding GGACCUCACAAGUGUUUAUTT against Pola1, the z-score is -0.837.

GCAUGGAGAGAACCUGAAATT against Trim69: the z-score is -0.801. GGUCAAACAAGAAACAGUUTT against Prdm1: the z-score is 0.417.

For the sequence GGGACAGAGCCGAAAGAGUTT against Mrpl33, the z-score was -1.39. With GGAUAUCCUUACAAGGACCTT against Tmco3, the z-score was -0.646. Turning to GGUCAGAUUCCUGAAAUUATT against Vbp1, the z-score is -0.807. The figure for GGAAUCUGAAUUUUUGUGUTT against Commd1 is -0.576; for GGUGAGGUAGGUUACUCAGTT against Reps1 it is -2.16 (active); for GGGACCAGAACCACAAACATT against Ghsr it is -1.62.

Consider “CCUAGUCAUAUUCUACAGUTT against Iqca1l”, for which the z-score is 0.77. The figure for GCAUUAACUGUCUUGAUCCTT against Olfr356 is 1.41. The figure for GCAUUUUGUGGAAAAGGCUTT against Olfr582 is -2.19 (active). On to GGUGUUGGAUUCCAAUCCCTT against Uba5, for which the z-score is -0.462. Regarding GGAAGCUGGCAAGUUUAUGTT against Cfap161, the z-score is -0.159. Take GGUGGAAUAUAUUGAGUAUTT against Fam199x: the z-score is 0.251. For the sequence GCAGGAAGUAAAAUCUCUUTT against Tmem183a, the z-score is 0.707. The same measure for GCAAAGGCCAAAUAUGAGGTT against Dbil5: -2.71 (active). On to GGUGUUAGGAAGUCACAUUTT against Tas2r109, for which the z-score is -1.28. GCGAGUUGAAGACUGAAGGTT against Ccdc68: the z-score is 1.44. The figure for GGCAGAGAUUGAGAGCAAGTT against Palm is 2.28 (active); for GCCUGAAUCCGCCACAUUGTT against Cx3cl1 it is 1.6. The same measure for GGAAGUUGUAGGAGAAAACTT against Rnf214: -0.624; for GCCUCUGAGUUGCAUGAGUTT against Ppp2r5b: -0.736. The figure for GGCUUCCAUUACCAUGAUGTT against Olfr381 is -0.318; for CCUAACCAAGAUCCAAUCUTT against 6330549D23Rik it is -2.85 (active); for GGUACUACACCUUUGAUGATT against Fibp it is -0.497. On to GCCUCAGUUAUUUAAUGAATT against Mpp3, for which the z-score was -0.414. For the sequence CGGAUACAGGUUCGGGUAATT against Nemp1, the z-score is 1.06.

Turning to GCCCAAAAAGUGCUUGCUGTT against Tmem215, the z-score was -1.76.

For the sequence GGCAGAUAUUUAGAUGAUGTT against Pdyn, the z-score is -0.932. For GGAAUCAUAUCAGAAACUATT against Pde4b, the z-score was -0.475. The figure for GCUUGAAUAUGAGAACGAATT against Deup1 is -0.451.

Consider GGAAGAUCAGCCAUACUAGTT against Klrb1f, for which the z-score is 2.12 (active). CCUGAUAUUCAUGACCAAATT against Wasf2: the z-score is -0.0177.

For the sequence GCCUCUGAUGUAAACAGGATT against Nr2c2ap, the z-score was 0.883. In the case of “AUACGAUUUUUGUACUGCUTT against Defa4”, the z-score is 0.305. In the case of GGAUCCAACAAAUGUUAUUTT against Ccdc92, the z-score is 2.06 (active). Regarding CGGAUACAAUUUCUGACCGTT against Zdhhc23, the z-score was -0.163. Turning to GGCGAGUUUAUAGAAGAAATT against Phf19, the z-score is 1.35. The figure for GUUUGGCCGAGUUCAUUUCTT against Pigu is 0.759; for GGUUCACAGUAACCAUUGGTT against Zc3h18 it is -2.45 (active). The figure for GGCCUCUUUUGGUAUUCCATT against Zfp42 is 0.946. For GGGACAAGAAGAACAAGAGTT against Srp14, the z-score was -1.33. The figure for GUACACUCAGGCUGAGGGUTT against Acyp1 is 0.0397. As to GGGCUGACUAUUAUUUCAGTT against Cysltr2, the z-score is -0.107. The figure for GGACCUCACAAUGAGUAUGTT against Thtpa is 1.23; for GGUGAAUUUCCUUCUACAUTT against Tas1r1 it is -1.56; for GGAUAAAGAAGGUAUUCUUTT against Mccc1 it is -0.891. On to GGUCACGAUUCUGUCAGACTT against Ctnnal1, for which the z-score was 3.57 (active). The figure for CCAAGGUGCUGUUGGUAUATT against Ssr2 is 0.248. On to GGAGACCUGAAUUUUUCAGTT against Tab2, for which the z-score was 0.469.

Regarding CCACGUGAAGGAGAGAUGATT against Mob2, the z-score is 1.39. The figure for GCAUAGAGGACUACAACGATT against Optc is 0.329; for GGCAUUAACCUGAGAUGAUTT against Sprr2i it is -1.42; for UGGUUGUGAUCAACAGAAUTT against Cyp2d12 it is -0.933. Take UGCGAGCUCACUGAUGUACTT against Adam34l: the z-score is -1.69.

For the sequence GGUCCCAUUCAGUGUGUGUTT against Cdk10, the z-score is 2.98 (active). The same measure for GGGCAAAUGUAAAAAGACUTT against Fst: 1.28; for GGAUAUCAACAGAUACAUCTT against Serpina12: -0.493; for GGCAGUUAUUUCUAUCUUATT against 1700018F24Rik: 0.683. Take CGUGGAUGAUACCAAAAUGTT against Igsf21: the z-score was -0.73. The same measure for CGCAGAACGUGAACACCAATT against Smad3: -2.47 (active).

Turning to GGCCCACAAGGCUGUUUUGTT against Zfp131, the z-score was 0.459. Regarding GGAUUUAUCCCAAAAUCUATT against Tmem26, the z-score was 0.42. Turning to CCCAAGCACCAGCCCUAUATT against Frmd8, the z-score was -1.58.

With GGUGCAAACUAAAAAUCUUTT against Enc1, the z-score was 2.73 (active). The same measure for GCCAGUGUCCCUAAUAAGGTT against Ager: 0.2; for GCUUUCAGCUAUUGGACCCTT against Kl: 0.0919; for GGUUGUGAACAGUCCACCCTT against Ski: 0.461. The same measure for GGGAGACCCAAUGUCAUCATT against Dtx3: -1.25; for GGAGAUUUUGGUGGCUAUUTT against Uqcrfs1: -1.1; for GCCAUCUGCUUUAACCUCUTT against Aebp2: 0.238.

Take CCACCUGACUUUUGGAAGATT against Coro1b: the z-score was -1.8.

For the sequence GUUGUGUUCUGAUUGUUUUTT against Olfr1020, the z-score was 2.03 (active). The figure for GCCGAGUGAAUGAAAGGACTT against Ppp1r32 is -0.758; for GGUUCAUGAUGGAUGACAUTT against Bmerb1 it is -1.96.

Turning to GGUCAAAAUAGAAGGAGUATT against Klhl4, the z-score is 0.124. The same measure for GUGCCUCUCAUCACUAUCUTT against Olfr571: 0.501; for GGAUGAAUGCAGCUUCCAUTT against Myh14: 2.35 (active); for CCUUCUGUAGUUGGAAUCATT against Them5: 1.41. Take CCAUUUACCCAUGCGGCUATT against Creb3l2: the z-score is -1.94.

On to GGCUGACUGGACAAUAAAGTT against Krt85, for which the z-score was -1.28. The figure for “CGAGCUUUCACUGCUACAGTT against Ppargc1b” is -1.35.
